# Measurements reported in PubChem BioAssay AID686970 (National Center for Advancing Translational Sciences (NCATS), 2013).
# About 6,000 (1.7%) of roughly 360,000 compounds were called active. About 8% were inconclusive and are not listed. Calls follow the shape of the dose curve; as a rule, active = well fitted cell-killing curve with a large enough effect; inconclusive = small, poorly fitted or top-dose-only effect, or effect the other way; inactive = flat fitted curve, though single readings scatter. The list comes from a sample in which actives are over-represented; it also holds similar structures and randomly drawn compounds. Entries that show only a call come without a potency.
# Assay: qHTS for induction of synthetic lethality in tumor cells producing 2HG: qHTS for the HT-1080-NT fibrosarcoma cell line;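 also: NT is the 2HG producing partner of a matched IDH1 knockdown line; nearly all actives have a fitted effect of over 55% in size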
# Details: HT-1080-NT fibrosarcoma viability, CellTiter-Glo ATP luminescence, 48 h; series mostly up to 46.1 µM
# In short: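 Read-out is CellTiter-Glo luminescence after 10 minutes at room temperature, following 48 hours' compound treatment of HT-1080-NT cells (750 cells/well, RPMI, 5% FBS, 37 degrees C).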
# Potency is read from the fitted curve at half-maximal effect.
row,Compound,Potency
1,CC(C)Cc1ccc(-c2cc3nc(NCc4cccc(Cl)c4)ccn3n2)cc1,23.1 µM (active)
2,COc1ccccc1-c1cc(NC(C)=O)c2ncc(-c3ccc(F)cc3)n2c1,inactive
3,Cc1ccc2nc(-c3cccnc3)c(NC3CCCC3)n2c1,inactive
4,Cn1nc(N)c2ncc(C(Cl)(Cl)Cl)nc21,inactive
5,CC(C)c1nccn1S(=O)(=O)c1cc([N+](=O)[O-])ccc1Cl,inactive
6,COC(=O)Cc1ccc(OC2(C)CCN(Cc3ccc4c(c3)OCCO4)C2)cc1 (stereo not given),inactive
7,O=C(NCCc1ccccc1)C1CCN(S(=O)(=O)c2ccc(Br)s2)CC1,inactive
8,COc1cc(F)ccc1-c1cc(C(=O)NCC2CCCCC2)[nH]n1,inactive
9,CCOc1ccc(C(CC(=O)O)NC(=O)Cc2ccccc2)cc1OC (stereo not given),inactive
10,C[N+](C)(C)CCNC(=O)c1c[nH]c2ccccc12,inactive
11,Cc1cccc(NC(=O)C(C)SCc2ccccc2)c1 (stereo not given),inactive
12,COCCNc1nc(Nc2ccccc2Cl)c2sc(-c3ccccc3)cc2n1,inactive
13,O=C(Nc1ccc(Cl)cc1)C1Cc2c(-c3ccc4c(c3)OCO4)ccnc2O1 (stereo not given),inactive
14,C[C@@H]1CN([C@@H](C)CO)C(=O)c2cc(Br)cnc2O[C@H]1CN(C)Cc1ccc(-c2ccccc2)cc1,inactive
15,O=C(Nc1nnc(SCc2ccccc2Cl)s1)c1cccc([N+](=O)[O-])c1,18.4 µM (active)
16,O=C(NCc1ccccc1)c1ccc(S(=O)(=O)Nc2cccc(C(F)(F)F)c2)cc1,inactive
17,COc1ccc(CCNC(=O)c2c(C)nn(-c3ccccc3)c2Cl)cc1,inactive
18,O=S1(=O)CC(N2CCN(c3ccccn3)CC2)CN1Cc1ccc(F)cc1 (stereo not given),inactive
19,N#Cc1ccc(C(=O)Nc2nc(-c3cccs3)c(C(=O)C(F)(F)F)s2)cc1,2.91 µM (active)
20,C=C(C)COc1ccc(-c2n[nH]c(C)c2-c2ccccc2)c(O)c1,20.6 µM (active)
21,CCOC(=O)C(NC(C)=O)C(=O)Nc1ccc(OC)cc1 (stereo not given),inactive
22,CC(C)(C)CC(=O)Nc1nc(C(N)Cc2ccc(C(F)(F)F)cc2)cs1 (stereo not given),16.4 µM (active)
23,CN1OC[C@@H]2CN(C(=O)c3ccc(-c4ccccc4)cc3)[C@H](c3ccc(-c4cccc(F)c4)cc3)C[C@@H]21,inactive
24,Cc1cccc2cc3c(N)c(C(=O)N4CCCc5ccccc54)sc3nc12,3.26 µM (active)

row,Compound,Potency
1,CC1(Oc2cccc(F)c2)CCN(Cc2ccccc2OC(F)F)C1 (stereo not given),inactive
2,Cc1nc(C(F)(F)F)ccc1C(=O)N1CCC1(C)C(=O)NS(=O)(=O)c1ccccc1 (stereo not given),inactive
3,O=S1(=O)CC(N2CCN(CCO)CC2)CN1C1CCCC1 (stereo not given),inactive
4,Cc1nc2ccccc2nc(C)c1=NOCc1ccc(Cl)cc1Cl,inactive
5,COc1ccc(NC(=O)C(Br)C(C)C)cc1 (stereo not given),inactive
6,CCOC(=O)C(C(=O)c1ccccc1)C(c1ccccc1)c1nccc2ccccc12 (stereo not given),inactive
7,CC(=O)Oc1ccc(Cn2c(C)c(C(=O)NCc3ccc(C#N)cc3)sc2=O)cc1,inactive
8,CCOC(=O)C1=CC[C@@H](c2ccccc2)N(S(=O)(=O)c2ccc(C)cc2)[C@H]1c1ccc(CC)cc1,inactive
9,CCC(C)CN1C(=O)CN(S(C)(=O)=O)CC1(C)C(=O)Nc1ccc2c(c1)OCCO2 (stereo not given),inactive
10,Cc1ccc(Cn2c(C)c3cnn(CC(=O)NCCN4CCOCC4)c(=O)c3c2C)cc1,inactive
11,CCOCc1nnc(NC(=O)CSc2ccc(C)cc2)s1,inactive
12,C/C(=N/Nc1ccc(Cl)cc1)c1cnnc(-c2ccccc2)n1,inactive
13,C=C(C)COc1ccc(-c2ncncc2-c2ccc(OC)cc2)c(O)c1,inactive
14,Cc1ccc(Oc2cnn(-c3ccccc3)c(=O)c2Br)cc1,inactive
15,O=C(Cc1ccccc1)Nc1ccc(NC(=O)c2cccnc2)cc1,inactive
16,CCCCN(CCCC)CC(O)Cn1c2ccccc2c(=O)c2ccccc21 (stereo not given),inactive
17,Cc1cccc(S(=O)(=O)N(C)C[C@@H]2OCc3cnnn3CCCC(=O)N([C@H](C)CO)C[C@@H]2C)c1,inactive
18,C#CCOCCOCCOCCNc1nc(N2CCN(C(=O)Cn3cc(CCO)nn3)CC2)nc(N2CCN(C(=O)Cn3cc(CCCN=C(N)N)nn3)CC2)n1,inactive
19,CC1(Cc2ccccc2C#N)C(=O)Nc2ccc(-c3ccc4[nH]ccc4c3)cc21 (stereo not given),7.31 µM (active)
20,CCCCn1nnnc1C(c1cccc(OC)c1OC)N1CCN(C/C=C/c2ccccc2)CC1 (stereo not given),inactive
21,Cc1cc2nc(-c3ccc(F)cc3)c(Cc3ccsc3)n2c(C)c1Br,inactive
22,COc1cccc(C(=O)Nc2ccc(N3CCN(C(=O)c4ccco4)CC3)cc2)c1,23.1 µM (active)
23,N#CCSc1nc(-c2ccccc2)nc2ccc(F)cc12,inactive
24,Cc1ccc(NC(=O)COC(=O)CN2CCSC2=O)cc1F,inactive

row,Compound,Potency
1,CCc1c(N=O)c(-c2ccccc2)n(O)[n+]1[O-],inactive
2,CC(=O)Nc1cc(-c2cccc(CO)c2)cn2c(-c3cccc(C(F)(F)F)c3)cnc12,inactive
3,O=C(NC1CCCCCC1)c1cccnc1Sc1ccc(Cl)cc1,inactive
4,CN(C)CCNC(=O)c1cccc(-c2cnc3c(NC=O)cc(-c4cccc(C(F)(F)F)c4)cn23)c1,20.6 µM (active)
5,O=C(Nc1ccc(F)cc1)C(CCc1ccccc1)N1CCN(CC(=O)N2CCCC2)CC1 (stereo not given),inactive
6,CC1=CC(C)(C)NC(=S)N1NC(=O)c1ccccc1Cl,inactive
7,CCc1nc2c(OCc3ccccc3)cccn2c1N(C)C(=O)c1ccco1,inactive
8,COc1cccc(-c2nc3nc(C)cc(C)n3c2NC2CCCCC2)c1,inactive
9,O=C1NC[C@H](CCCCN2C[C@H](Cc3ccc(O)cc3)N(CC3CCCCC3)C(=O)C2=O)N(CCc2ccccc2)C1=O,inactive
10,Cc1ccc(S(=O)(=O)N[C@H](CO)C(C)C)cc1,inactive
11,Cc1ccc(CCC(=O)Nc2ncc(Cc3cc(Cl)ccc3Cl)s2)o1,1.16 µM (active)
12,COc1cccc2sc(N(CCCN(C)C)C(=O)C(c3ccccc3)c3ccccc3)nc12,20.6 µM (active)
13,Cc1cccc(C)c1NC(=O)CN1CCN(c2ccc(F)cc2)CC1,inactive
14,CCCCN(C=O)c1c(CC)nc2c(OCc3ccccc3C(=O)OC)cccn12,inactive
15,C=CCNC(=O)/C(=C\c1cccc([N+](=O)[O-])c1)NC(=O)c1ccccc1,inactive
16,COC(=O)COc1cccc2c(=O)n(CC(=O)NCCc3ccc(OC)c(OC)c3)ccc12,inactive
17,COc1cc(C=C(OC(C)=O)c2ccc3c(c2)OCO3)cc(OC)c1OC,inactive
18,O=C(Nc1ccccc1Cl)/C(Cl)=C(\Cl)S(=O)c1ccccc1 (stereo not given),20.6 µM (active)
19,O=C(NC(=S)NC1CCCCC1)c1ccc(Cl)cc1,inactive
20,CSc1nc2ccc(NC(=O)c3c(F)cccc3F)cc2s1,inactive
21,CCN(CC)CCn1c2ccc(Cl)cc2c2nc(C)sc21,28.2 µM (active)
22,Cc1cccc(CN2CCC(CNC(=O)Nc3ccc(F)c(Cl)c3)CC2)c1,16.4 µM (active)
23,CC1(c2cccc(Br)c2)NC(=O)N(CC(=O)NCCC2=CCCCC2)C1=O (stereo not given),inactive
24,O=C(O)CC1(CC(=O)Nc2cccc(C(F)(F)F)c2)CCCC1,inactive

row,Compound,Potency
1,COc1cccc(NC(=O)C2(C)CCN2C(=O)CCC2CCCC2)c1 (stereo not given),inactive
2,CCOC(=O)c1ccccc1OC(=O)Oc1ccccc1C(=O)OCC,inactive
3,COCCNc1nc(NCc2ccc(NC(C)=O)cc2)c2sccc2n1,inactive
4,Cc1ccc(Nc2nc(-c3ccc(O)cc3O)cs2)nc1,1.64 µM (active)
5,COc1cccc(C(=O)Nc2ccc(N3CCCC3)cc2)c1,20.6 µM (active)
6,C#CCOCCOCCOCCNc1nc(N2CCN(C(=O)[C@H](C(C)C)n3cc(CCO)nn3)CC2)nc(N2CCN(C(=O)[C@H]([C@@H](C)CC)n3cc(CCCN=C(N)N)nn3)CC2)n1,inactive
7,COc1ccc(C(=O)OCC(=O)Nc2cc(C)on2)cc1F,inactive
8,CCOC(=O)C1=C(C)c2ccccc2OC1(C)C(=O)OCC (stereo not given),inactive
9,O=C1C(=O)N(CC2COc3ccccc3O2)c2ccccc21 (stereo not given),inactive
10,CCOC(=O)C1CCCN(C(=O)c2ccc(C)c(F)c2)CC1 (stereo not given),inactive
11,COc1ccc(Cl)cc1NC(=O)CN(C)C(=O)c1cn(-c2ccccc2)nc1-c1cccs1,inactive
12,CN1CCN(C(=O)c2ccc(NC(=O)c3ccc(Br)o3)cc2)CC1,inactive
13,C=CC(=O)OCCOCCOCCOCCOC(=O)C=C,20.6 µM (active)
14,CCCOc1ccc(C(=O)C(CCC(CNCC)C(=O)c2ccc(OCCC)cc2)CNCC)cc1 (stereo not given),16.4 µM (active)
15,COc1cccc(C(O)c2nc(-c3ccc(C)c(C)c3)cs2)c1 (stereo not given),inactive
16,CCCCOc1ccc(NC(=O)CSCC(=O)OCC)cc1,inactive
17,Cc1ccc(CNC(=O)CCNC(=O)Cn2ccc3ccccc3c2=O)cc1,inactive
18,OC[C@@H]1CN(Cc2ccc(Cl)cc2)C[C@H](n2cnc3c(NCc4ccncc4)ncnc32)O1,inactive
19,Oc1ccc(/C=N/N(Cc2ccccc2)c2ccccc2)cc1,20.6 µM (active)
20,CCCNC(=O)C[C@@H]1CC[C@@H]2[C@H](COC[C@H](O)CN2C(=O)c2cc(Cl)cc(Cl)c2)O1,inactive
21,C[C@H]1CN(c2ccc(Br)cc2)C(=O)[C@@H]1CC(=O)Nc1ccc(Br)cc1,inactive
22,COc1ccc(C(C(=O)Nc2c(C)cccc2C)N2CCN(c3ccc(C)cc3)CC2)cc1 (stereo not given),inactive
23,C=C1C=C(C)n2ncc(C(=O)Nc3ccccc3O)c2N1,inactive
